Active and inactive are the calls of the source.
How the values were obtained:
[1] = E. coli DRC41 culture turbidity changes, primary screen, E. coli filamentation inducer project, strain DRC41, OD650, 48 h (AID 1152);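 also: E. coli MC1000 strain DRC41 lacking acrAB efflux pump and sulA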; conditions: E. coli DRC41 (acrAB sulA), higher = more signal, called active from +8 up or from −8 down
[2] = small-molecule binders of probe aLefty1, primary screen, biochemical, small-molecule microarray, 635/667 nm fluorescence (AID 1153); conditions: higher = more signal;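 also: score merges spot fluorescence with signal-to-noise ratio from the scanned slide images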
[3] = PSAC antagonists in infected red cells, primary screen, cell-based, P. falciparum Indochina, OD700, 1 h (AID 1154); conditions: P. falciparum Indochina infected RBC osmotic lysis, higher = more signal, called active from +8 up or from −8 down
[4] = PSAC antagonists in infected red cells, primary screen, cell-based, P. falciparum Indochina, OD700, 2 h (AID 1155);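 also: lysis reports solute entry through the parasite surface anion channel PSAC; channel blockers reduce lysis of infected cells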; conditions: P. falciparum Indochina infected erythrocytes, osmotic lysis OD700; higher = more signal, called active from +8 up or from −8 down
[5] = osmotic lysis modulators in infected erythrocytes, primary screen, PSAC antagonist project, cell-based, P. falciparum Indochina, OD700, 3 h (AID 1156); conditions: higher = more signal, called active from +8 up or from −8 down
[6] = PSAC antagonists in infected red cells, primary screen, cell-based, P. falciparum Indochina, OD700, 18 h (AID 1157); conditions: P. falciparum Indochina infected erythrocytes, osmotic lysis OD700, 18 h; higher = more signal, called active from +8 up or from −8 down
[7] = modulators of S6 phosphorylation in cells, primary screen, cell-based, A549, cytoblot, luminescence, serum-stimulated (AID 1158); conditions: A549 phospho-S6 cytoblot, 5 h, higher = more signal;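 also: serum-stimulated A549 lung adenocarcinoma cells; signal is phosphorylated S6 detected by cytoblot immunostaining with HRP secondary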
[8] = target: NADPH oxidase 2 (Homo sapiens) (UniProt P04839); test: NOX2-dependent H2O2 signal modulators, primary screen, NOX inhibitor project, cell-based, HEK293-NOX2, PMA-stimulated, Amplex Red fluorescence (AID 1159); conditions: 45 min, higher = more signal, called active from +8 up or from −8 down; also: test concentration not given here
Sequence of NADPH oxidase 2 (Homo sapiens) (P04839 whole entry, looked up): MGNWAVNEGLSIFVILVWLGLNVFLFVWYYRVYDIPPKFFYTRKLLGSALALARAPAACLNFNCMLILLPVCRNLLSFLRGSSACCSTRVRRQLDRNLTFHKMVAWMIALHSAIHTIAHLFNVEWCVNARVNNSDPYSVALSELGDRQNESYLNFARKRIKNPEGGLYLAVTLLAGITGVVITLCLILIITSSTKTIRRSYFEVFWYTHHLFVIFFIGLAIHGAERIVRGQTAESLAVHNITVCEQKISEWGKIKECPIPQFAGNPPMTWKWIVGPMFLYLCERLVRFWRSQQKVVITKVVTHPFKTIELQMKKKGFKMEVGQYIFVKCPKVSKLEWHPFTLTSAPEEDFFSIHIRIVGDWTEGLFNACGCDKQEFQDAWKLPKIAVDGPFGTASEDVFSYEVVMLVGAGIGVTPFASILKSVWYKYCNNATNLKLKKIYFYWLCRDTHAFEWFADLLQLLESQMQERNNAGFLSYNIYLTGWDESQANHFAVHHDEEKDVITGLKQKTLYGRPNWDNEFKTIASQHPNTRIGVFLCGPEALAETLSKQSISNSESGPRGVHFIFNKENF

[9] = target: NADPH oxidase 4 (Homo sapiens) (UniProt Q9NPH5); test: NOX4-dependent H2O2 signal modulators, primary screen, NOX inhibitor project, cell-based, HEK293-NOX4, tetracycline-induced, Amplex Red fluorescence (AID 1160); conditions: 45 min, higher = more signal, called active from +8 up or from −8 down
Sequence of NADPH oxidase 4 (Homo sapiens) (Q9NPH5 whole entry, looked up): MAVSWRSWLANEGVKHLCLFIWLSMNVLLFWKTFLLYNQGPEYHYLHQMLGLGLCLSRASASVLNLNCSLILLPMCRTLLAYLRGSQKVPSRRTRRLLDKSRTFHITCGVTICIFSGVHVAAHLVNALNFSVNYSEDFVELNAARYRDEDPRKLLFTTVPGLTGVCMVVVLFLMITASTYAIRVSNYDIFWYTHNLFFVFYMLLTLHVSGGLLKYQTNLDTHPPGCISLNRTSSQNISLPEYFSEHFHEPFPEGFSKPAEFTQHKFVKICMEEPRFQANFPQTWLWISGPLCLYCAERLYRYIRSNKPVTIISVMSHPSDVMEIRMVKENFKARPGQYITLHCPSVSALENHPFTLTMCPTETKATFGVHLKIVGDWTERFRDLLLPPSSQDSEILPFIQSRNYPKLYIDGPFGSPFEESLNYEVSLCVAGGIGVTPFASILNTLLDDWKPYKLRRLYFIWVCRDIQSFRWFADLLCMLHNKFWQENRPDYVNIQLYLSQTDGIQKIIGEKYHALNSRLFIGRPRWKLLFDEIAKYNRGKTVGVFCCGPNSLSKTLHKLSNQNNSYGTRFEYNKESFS

[10] = target: NADPH oxidase 5 (Homo sapiens) (UniProt Q96PH1); test: NOX5-dependent H2O2 signal modulators, primary screen, NOX inhibitor project, cell-based, HEK293-NOX5, Amplex Red fluorescence (AID 1161); conditions: HEK293-NOX5, ionomycin, 45 min, higher = more signal
Sequence of NADPH oxidase 5 (Homo sapiens) (Q96PH1 whole entry, looked up): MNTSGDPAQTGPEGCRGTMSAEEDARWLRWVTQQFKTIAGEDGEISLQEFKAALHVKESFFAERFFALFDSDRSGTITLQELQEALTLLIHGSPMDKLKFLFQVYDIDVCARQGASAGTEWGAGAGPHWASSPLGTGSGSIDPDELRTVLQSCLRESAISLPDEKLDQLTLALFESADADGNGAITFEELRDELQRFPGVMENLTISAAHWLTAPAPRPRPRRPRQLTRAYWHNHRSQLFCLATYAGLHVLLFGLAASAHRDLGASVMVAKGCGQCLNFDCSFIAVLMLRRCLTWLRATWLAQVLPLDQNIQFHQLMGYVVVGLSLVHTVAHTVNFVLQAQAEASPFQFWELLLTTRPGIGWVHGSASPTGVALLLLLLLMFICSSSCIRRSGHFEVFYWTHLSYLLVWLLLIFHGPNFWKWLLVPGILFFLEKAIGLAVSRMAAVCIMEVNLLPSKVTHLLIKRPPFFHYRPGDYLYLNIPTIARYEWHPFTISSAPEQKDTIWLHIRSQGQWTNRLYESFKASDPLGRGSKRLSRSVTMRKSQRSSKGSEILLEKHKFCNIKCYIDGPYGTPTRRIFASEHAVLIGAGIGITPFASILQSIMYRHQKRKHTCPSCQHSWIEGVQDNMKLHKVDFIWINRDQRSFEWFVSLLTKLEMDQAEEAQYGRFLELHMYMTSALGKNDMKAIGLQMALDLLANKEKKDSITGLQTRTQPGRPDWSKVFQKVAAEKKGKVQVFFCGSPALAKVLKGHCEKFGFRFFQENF

[11] = A549 cell viability effects, profiling panel, calcein-AM fluorescence, 48 h, basal (AID 1162); conditions: higher = more signal; also: test concentration not given here
[12] = adipocyte viability effects, profiling panel, cell-based, 3T3-L1 adipocytes, calcein-AM fluorescence, 48 h, basal (AID 1163); conditions: 3T3-L1 adipocytes viability, higher = more signal; also: test concentration not given here
[13] = HepG2 cell viability effects, profiling panel, calcein-AM fluorescence, 48 h, basal (AID 1164); conditions: higher = more signal; also: test concentration not given here
[14] = MM1S cell viability effects, profiling panel, calcein-AM fluorescence, 48 h, basal (AID 1165); conditions: higher = more signal;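 also: viability of MM1S multiple myeloma cells under basal unstimulated conditions; test concentration not given here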
[15] = basal RPMI8226 viability, no added stimulus, profiling panel, cell-based, calcein-AM fluorescence, 48 h, PK04 Diversity Set (AID 1166); conditions: RPMI8226 myeloma viability, higher = more signal;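 also: cells grown under basal conditions without added stimulus; test concentration not given here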
[16] = basal HepG2 mitochondrial membrane potential changes, profiling panel, cell-based, JC-1 fluorescence, 24 h, 100 nL compound (AID 1167); conditions: higher = more signal; also: test concentration not given here
[17] = basal 3T3-L1 adipocyte mitochondrial potential changes, profiling panel, cell-based, JC-1 fluorescence, 3T3-L1 adipocytes, 24 h, 100 nL compound (AID 1168); conditions: JC-1 mitochondrial fluorescence, higher = more signal, called active from +8 up or from −8 down; also: test concentration not given here
[18] = basal RPMI8226 mitochondrial membrane potential changes, profiling panel, cell-based, JC-1 fluorescence, 24 h, 100 nL compound (AID 1169); conditions: RPMI8226 myeloma, JC-1 mitochondrial potential fluorescence, higher = more signal; also: test concentration not given here
[19] = basal MM1S mitochondrial membrane potential changes, profiling panel, cell-based, JC-1 fluorescence, 24 h, 100 nL compound (AID 1170); conditions: higher = more signal; also: test concentration not given here
[20] = A549 lung cancer cell viability effects, profiling panel, resazurin fluorescence, 24 h, PK04 Diversity Set (AID 1171); conditions: higher = more signal, called active from +8 up or from −8 down; also: test concentration not given here

| SMILES | z-score [1] | composite z-score [2] | z-score [3] | z-score [4] | z-score [5] | z-score [6] | z-score [7] | z-score [8] | z-score [9] | z-score [10] | z-score [11] | z-score [12] | z-score [13] | z-score [14] | z-score [15] | z-score [16] | z-score [17] | z-score [18] | z-score [19] | z-score [20] |
| --- | --- | --- | --- | --- | --- | --- | --- | --- | --- | --- | --- | --- | --- | --- | --- | --- | --- | --- | --- | --- |
| COCCNC(=O)OCC1CCCC2(CC(OC(=O)NCCc3ccc(F)cc3)CC(CCC(=O)N[C@@H](C)C(=O)OC)O2)O1 (stereo not given in full) | 0.622 (inactive) | 0.0547 | -0.577 (inactive) | -0.61 (inactive) | 0.958 (inactive) | 0.565 (inactive) | 0.672 | 0.769 (inactive) | 0.948 (inactive) | 0.232 | 1.26 | -0.144 | 0.0479 | -0.491 | 0.253 | -0.198 | 0.836 (inactive) | -0.156 | -1 | 1.06 (inactive) |
| C[C@@H](c1ccccc1)N1C(=O)[C@H]2[C@H]3[C@H](O)C=CC(=O)[C@@H]3CC[C@H]2C1=O | -0.0347 (inactive) | -0.193 | -0.352 (inactive) | 0.101 (inactive) | -0.555 (inactive) | -0.284 (inactive) | 0.674 | 1.56 (inactive) | -0.0276 (inactive) | -0.276 | -0.0257 | 0.0344 | 0.628 | -0.438 | -0.136 | 0.457 | 0.715 (inactive) | 0.04 | 0.711 | 0.165 (inactive) |
| COCC1=C2[C@@H](CCc3ccccc3)OB(O)C[C@@H]2n2c(=O)n(-c3ccccc3)c(=O)n2C1 | -0.144 (inactive) | -0.0816 | 1.88 (inactive) | -0.256 (inactive) | -0.698 (inactive) | -0.235 (inactive) | 0.214 | -0.421 (inactive) | -2.2 (inactive) | -1.48 | -0.0316 | -0.174 | 0.602 | -0.0123 | -0.412 | -1.83 | 0.619 (inactive) | 0.164 | 0.368 | -0.566 (inactive) |
| O=C1O[C@@H](c2ccccc2)[C@@H](c2ccccc2)N2[C@@H](c3ccccc3OCCO)[C@]3(C(=O)Nc4ccc(C#CCCO)cc43)[C@@H](C(=O)O)[C@H]12 | 0.0825 (inactive) | 1.66 | 1.32 (inactive) | -2.1 (inactive) | 0.152 (inactive) | -2.06 (inactive) | 1.47 | 0.559 (inactive) | -0.438 (inactive) | -0.847 | -0.622 | 1.78 | -0.173 | -1.43 | -1.98 | 0.259 | -0.881 (inactive) | -0.231 | -0.641 | -0.0647 (inactive) |
| COc1ccc([Si](C)(C)[C@H]2[C@H](CC(=O)N3CCC[C@H]3CO)O[C@@]3(C(=O)N(Cc4cccc(N5C(=O)COc6ccccc65)c4)c4ccccc43)[C@@H]2C)cc1 | 1.62 (inactive) | 0.169 | 6.56 (inactive) | 0.0867 (inactive) | -0.749 (inactive) | -0.701 (inactive) | 1.03 | 1.1 (inactive) | 1.21 (inactive) | 2.99 | 0.819 | 0.198 | 1.01 | -2.42 | -4.37 | 4.27 | 1.86 (inactive) | -0.938 | 0.741 | -0.343 (inactive) |
| O=C1[C@H]2[C@H]3[C@H](O)[C@H](O)CC(=NOC[C@@H](O)COCc4ccco4)[C@@H]3CC[C@H]2C(=O)N1c1ccc(F)cc1F | -0.0233 (inactive) | -0.639 | 2.3 (inactive) | 0.537 (inactive) | 1.67 (inactive) | 0.405 (inactive) | -0.51 | -1.37 (inactive) | 0.523 (inactive) | -0.579 | -0.2 | 0.165 | -1.22 | 0.136 | -1.11 | 0.42 | -0.116 (inactive) | -0.0126 | -0.221 | 0.24 (inactive) |
| CC(CCN1CCc2nc(-c3ccccc3)c(-c3ccccc3)cc2C1)=NO[C@@H](C)c1cn([C@H](CO)Cc2ccccc2)nn1 | -1.44 (inactive) | -0.103 | -0.278 (inactive) | -1.89 (inactive) | 0.0934 (inactive) | -2.16 (inactive) | 1.52 | -7.26 (inactive) | -1.51 (inactive) | -4.19 | 2.69 | 0.343 | 1.4 | -0.352 | -0.0077 | 1.87 | -0.353 (inactive) | 0.555 | 0.41 | -0.81 (inactive) |
| CO[C@@H]1COC(=O)CC=C[C@@H](C)[C@H](OC)COC(=O)[C@H](COCc2ccccc2)NC(=O)CC=C[C@H]1C | -0.991 (inactive) | -0.147 | -0.129 (inactive) | 0.151 (inactive) | 0.181 (inactive) | 0.354 (inactive) | 0.354 | -1.79 (inactive) | 0.0385 (inactive) | 0.0539 | -0.0667 | 0.461 | 0.422 | -0.0878 | 0.651 | 0.0535 | -0.303 (inactive) | 0.577 | 0.179 | -0.27 (inactive) |
